Screening results as filed in PubChem BioAssay.
Pol iota inh: inhibitors of human DNA polymerase iota; Q9UNA4; Pol iota fluorescent replication assay, 10 min; Potency, µM (doses to about 115 µM), without a hit: at the highest dose activity, negative = inhibition, actives largely listed as inhibitors; 390,000 tested, 1% active; note: potency is the fitted concentration of half-maximal effect
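Fluorescent replication assay read twice, at 0 min and 10 min after adding 50 nM (final) substrate. Enzyme (10 nM) and compounds were first incubated 15 min at room temperature; enzyme-free buffer wells were negative controls.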
Pol kappa inh: DNA polymerase kappa (human) inhibition. purified Pol kappa, fluorescent DNA synthesis assay, 10 min. Potency, µM (titrated, usually from 107 µM), inactives show top-dose activity, negative = inhibition, hits mostly inhibitors. Q9UBT6. 400,000 tested, 0.53% active; note: potency is the fitted concentration of half-maximal effect; % is set by controls: 0 for no effect and ±100 for the full control effect
Target sequence (Q9UBT6 whole entry, looked up): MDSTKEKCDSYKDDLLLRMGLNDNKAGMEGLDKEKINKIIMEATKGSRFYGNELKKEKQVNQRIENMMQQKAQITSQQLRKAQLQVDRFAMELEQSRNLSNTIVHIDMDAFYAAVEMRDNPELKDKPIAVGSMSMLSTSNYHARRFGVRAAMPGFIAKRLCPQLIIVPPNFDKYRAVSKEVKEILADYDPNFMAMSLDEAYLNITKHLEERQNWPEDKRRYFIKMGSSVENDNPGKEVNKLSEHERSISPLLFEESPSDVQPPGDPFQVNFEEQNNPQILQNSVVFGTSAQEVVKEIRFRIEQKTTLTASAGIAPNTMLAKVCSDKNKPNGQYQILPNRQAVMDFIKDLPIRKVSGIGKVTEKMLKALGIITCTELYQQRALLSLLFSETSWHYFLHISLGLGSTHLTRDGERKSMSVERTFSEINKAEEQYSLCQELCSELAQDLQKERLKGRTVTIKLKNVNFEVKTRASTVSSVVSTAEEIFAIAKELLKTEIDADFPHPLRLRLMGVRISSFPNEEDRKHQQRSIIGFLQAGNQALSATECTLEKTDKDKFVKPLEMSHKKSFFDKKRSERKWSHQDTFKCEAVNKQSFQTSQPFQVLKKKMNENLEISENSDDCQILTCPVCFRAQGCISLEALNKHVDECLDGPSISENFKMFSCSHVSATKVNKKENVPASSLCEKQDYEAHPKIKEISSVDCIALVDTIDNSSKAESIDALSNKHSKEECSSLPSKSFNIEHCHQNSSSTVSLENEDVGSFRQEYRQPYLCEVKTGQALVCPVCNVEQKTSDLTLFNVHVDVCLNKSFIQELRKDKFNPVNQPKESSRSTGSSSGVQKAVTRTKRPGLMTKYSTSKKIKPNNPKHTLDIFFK
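Activity was followed as the change in fluorescence between reads at 0 and 10 min after starting the reaction with 50 nM substrate. Beforehand, 10 nM polymerase had been preincubated with compound for 15 min at room temperature.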
POLB inh: inhibitors of human DNA polymerase beta. 340,000 tested, 1.3% active. Potency, µM (highest dose often 114 µM), without a hit: top-dose activity change, negative = inhibition, hits mostly inhibitors. P06746. Pol beta primer extension/strand displacement, fluorescence kinetic; note: potency is the fitted concentration of half-maximal effect; % is set by controls: 0 for no effect and ±100 for the full control effect
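Values derive from four-parameter Hill fits of normalized kinetic data: reads at 0 and 10 min following addition of 50 nM substrate to 10 nM Pol beta preincubated 15 min with compound.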
PI5P4Ka inh: PI5P4K alpha (human) kinase inhibition | max response, % | P48426 | 330,000 tested, 1.2% active | PI5P4Kalpha enzyme, ADP-Glo luminescence, 60 min; active compounds read low; active = max response of -50% or lower; inconclusive = between -30% and -50%; inactive = -30% or higher; note: value at the top dose of about 77 µM; % is set by controls: 0 for no effect and ±100 for the full control effect
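ADP-Glo luminescence end-point read after a 60 min room-temperature kinase reaction of PI5P4Kalpha plus substrate, initiated with ATP at 5 microM final. Buffer: 0.038 M HEPES pH 7.4, EGTA, 0.1% CHAPS, 5% DMSO.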
WRN helicase inh-1: inhibitors of human WRN helicase; Potency, µM (series often up to 114 µM), for inactives: top-dose activity change, negative = inhibition, actives largely listed as inhibitors; Q14191; 360,000 tested, 0.46% active; WRN helicase unwinding, fluorescent forked duplex, kinetic; note: potency is the fitted concentration of half-maximal effect; % is set by controls: 0 for no effect and ±100 for the full control effect; nearly all actives have a fitted effect of over 55% in size
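WRN at 20 nM final preincubated with compound 15 min at room temperature; reaction started with 100 nM fluorophore/quencher forked duplex oligonucleotide and 2 mM ATP final. Unwinding followed kinetically by red fluorescence (ex 525, em 598 nm).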
Pol eta inh: DNA polymerase eta (human) inhibition; Q9Y253; Potency, µM (series often up to 114 µM), for the others: at the top dose activity change, negative = inhibition, actives largely listed as inhibitors; recombinant Pol eta, fluorescent DNA replication assay; 390,000 tested, 1.2% active; note: potency is the fitted concentration of half-maximal effect; % is set by controls: 0 for no effect and ±100 for the full control effect
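Pol eta at 10 nM preincubated with compounds 15 min at room temperature; reaction started with fluorescent substrate (50 nM final) and read kinetically at 0 and 10 min.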
WRN helicase inh-2: WRN helicase inhibition, cherry-pick retest | shares compounds with WRN helicase inh-1 | WRN helicase DNA unwinding, fluorescence kinetic | Potency, µM (series often up to 57.1 µM), for the others: at the top dose activity, negative = inhibition, hits mostly inhibitors | 610 tested, 63% active; note: potency is the fitted concentration of half-maximal effect; nearly all actives have a fitted effect of over 65% in size
TO displacement: DNA binding via thiazole orange displacement; shares compounds with WRN helicase inh-1; thiazole orange DNA binding displacement, fluorescence; Potency, µM (titrated, usually from 57.1 µM), inactives show top-dose activity change, negative = inhibition, usual class: inhibitors; 610 tested, 10% active;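 note: drop in dye fluorescence marks compound binding to DNA; potency is the fitted concentration of half-maximal effect; % is set by controls: 0 for no effect and ±100 for the full control effect; nearly all actives have a fitted effect of over 60% in size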
BLM helicase inh: blocks human BLM helicase in WRN counterscreen; Recombinant BLM helicase DNA unwinding, red fluorescence; shares compounds with WRN helicase inh-1; 610 tested, 60% active; Potency, µM (series often up to 57.1 µM), for the others: at the highest dose activity change, negative = inhibition, usual class: inhibitors; note: potency is the fitted concentration of half-maximal effect; nearly all actives have a fitted effect of over 60% in size
An asterisk follows results filed as active; u = inconclusive; x = no result shown. In the library only some 2.8% were active in any assay of this set; here they are far more common. Unless noted, calls come from the whole dose curve; as a rule, active = well fitted curve in the direction sought with a large enough effect; inconclusive = small, poorly fitted or top-dose-only effect, or another doubt; inactive = no such curve, though single readings can be large; an effect the other way counts as inactive or inconclusive.

SMILES	Pol iota inh	Pol kappa inh	POLB inh	PI5P4Ka inh	WRN helicase inh-1	Pol eta inh	WRN helicase inh-2	TO displacement	BLM helicase inh
N#Cc1c([N+](=O)[O-])cc([N+](=O)[O-])cc1S(=O)(=O)Cc1ccccc1	u	-9.1%	x	-8.2	11.2µM*	u	-24.4%	u	-23.8%
CC(=O)OCCCNc1cc(Sc2ccc(C)cc2)c2nonc2c1[N+](=O)[O-]	u	u	-8.8%	-2.7	39.8µM*	-69.3%	-20.6%	-8.6%	-14.9%
CCn1c(C(C)NC(=O)c2cccs2)n[nH]c1=S (stereo not drawn)	13.8%	-2.5%	4.6%	1.7	5.1%	-3.7%	x	x	x
CCOc1cccc(C(=O)Nc2ccc(-c3nc4cc(C)cc(C)c4o3)cc2)c1	-95.0%	-98.8%	3.4%	x	x	-7.5%	x	x	x
NC(=O)c1ccc(NC(=O)CCc2nc3sc4c(c3c(=O)[nH]2)CCCC4)cc1	u	-0.6%	x	-16.7	-25.0%	u	x	x	x
N=C1S/C(=C\c2ccco2)C(=O)N1c1ccc2c(c1)OCO2	325.3%	u	20µM*	u	u	35.5µM*	u	-30.0%	19.2µM*
CCOC(=O)c1c(C)[nH]c(C)c1S(=O)(=O)N1CCC(C(=O)Nc2ccc(F)cc2F)CC1	-0.1%	13.9%	23.2%	x	x	-8.3%	x	x	x
CCOc1cccc(CNc2ccc(O)cc2)c1OCc1ccc(Cl)cc1Cl	3.16µM*	-18.3%	-1.3%	-19.5	u	u	-28.8%	-26.6%	u
Cc1cc(C)c(C(=O)COC(=O)Cn2cnnn2)cc1C	13.9%	-5.5%	17.1%	x	-5.3%	2.8%	x	x	x
Cc1ccc(N2C(=O)CS(=O)C(c3ccccc3)C2=O)cc1C (stereo not drawn)	u	-2.1%	-17.8%	-26.1	35.5µM*	-14.0%	u	-10.8%	u
Fc1ccc(C2=Nc3cccc4cccc(c34)N2)cc1	-11.4%	-1.3%	-19.5%	-7.9	12.1%	4.1%	x	x	x
O=S(=O)(Nc1cccc2ccccc12)c1cccs1	16.4%	-2.6%	1.0%	5.6	-3.3%	-21.5%	x	x	x
CCn1c(C)c(C2=CCN(S(=O)(=O)c3ccc(C)cc3)CC2)c2ccccc21	u	-16.8%	-0.7%	-5.0	u	-19.7%	u	12.0%	u
O=C1NC(=Nc2ccc(O)cc2)S/C1=C\C=C\c1ccco1	u	-44.2%	20µM*	u	u	31.6µM*	19.2µM*	u	21.5µM*
Cc1ccc(-c2[nH]c(-c3ccc(C(=O)O)cc3)nc2-c2ccccc2)cc1	-2.0%	-19.8%	3.2%	1.7	u	-3.2%	24.1µM*	-28.2%	u
COc1ccc([N+](=O)[O-])c(S(=O)(=O)c2ccc(Cl)cc2)n1	u	4.8%	-22.9%	3.7	15.8µM*	-7.7%	u	-5.3%	-16.2%
O=C(Nc1ccccc1)c1nnsc1S(=O)c1ccc(Cl)cc1 (stereo not drawn)	u	-9.1%	0.6%	6.3	22.4µM*	8.6%	-20.0%	83.6%	-22.3%
O=C(Nc1ccc(F)c(Cl)c1)N1CCC(CN2CCOCC2)CC1	23.0%	-4.7%	17.6%	x	x	-17.9%	x	x	x
